# TCR act = activators of T cell receptors. primary human leukocytes, anti-CD3, IL-2 HTRF, 48 h. Potency, µM (top dose mostly 9.22 µM), for the others: top-dose activation of IL-2 secretion, hits mostly activators. 330,000 tested, under 10 active. AID 504894; further: % of control where 0% means no effect
#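 Using a-CD3 beads without co-stimulation, primary human leukocytes were exposed to compounds for 48 hr. An HTRF IL-2 kit measured the cytokine, with europium-to-d2 energy transfer producing emission at 665nm upon 320nm excitation.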
# Chronic BCR inh = inhibitors of chronic active B-cell receptor signaling | ABC-DLBCL IkBa-CBG/CBR reporter, luminescence ratio, 4 h | Potency, µM (highest dose often 46.1 µM), without a hit: top-dose activity change, negative = inhibition, most hits filed as inhibitors | 340,000 compounds, 0.05% hits; active means well fitted inhibition curve with a large enough effect in the signal ratio, with a control signal flat, not every such curve was filed as active; inconclusive means small, poorly fitted or top-dose-only effect, or effect the other way, or a change in a side signal; the % refers to the signal ratio;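 further: potency means the concentration at half of the fitted maximal effect; plate controls were basal doxycycline-induced cells for no effect and cells given 10 µM MG132 for full effect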
#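 Doxycycline induced both beetle luciferases in TMD8 lymphoma cells; IKK-driven degradation limits the IkappaBalpha-fused green signal, while red luminescence normalises for cell number and nonspecific effects. Compounds tested up to 46 uM, 4 hrs.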
# MBNL1 CUG block = blocks human MBNL1 binding to CUG repeat RNA | Q9NR56 | TR-FRET MBNL1-His/biotin-(CUG)12 binding, 665/545 ratio | Potency, µM (titrated, usually from 57.5 µM), for inactives: top-dose activity change, negative = inhibition, most hits filed as inhibitors | 280,000 compounds, 0.036% hits | AID 2675; active means well fitted inhibition curve with a large enough effect in the signal ratio, with a control signal flat, not every such curve was filed as active; inconclusive means small, poorly fitted or top-dose-only effect, or effect the other way, or a change in a side signal; inactive means no such curve, though single readings can be large or run the other way; the % refers to the signal ratio; further: potency means the concentration at half of the fitted maximal effect; on the % scale 0 is the no-effect control and ±100 the full control effect
# Target sequence (Q9NR56 whole entry, looked up): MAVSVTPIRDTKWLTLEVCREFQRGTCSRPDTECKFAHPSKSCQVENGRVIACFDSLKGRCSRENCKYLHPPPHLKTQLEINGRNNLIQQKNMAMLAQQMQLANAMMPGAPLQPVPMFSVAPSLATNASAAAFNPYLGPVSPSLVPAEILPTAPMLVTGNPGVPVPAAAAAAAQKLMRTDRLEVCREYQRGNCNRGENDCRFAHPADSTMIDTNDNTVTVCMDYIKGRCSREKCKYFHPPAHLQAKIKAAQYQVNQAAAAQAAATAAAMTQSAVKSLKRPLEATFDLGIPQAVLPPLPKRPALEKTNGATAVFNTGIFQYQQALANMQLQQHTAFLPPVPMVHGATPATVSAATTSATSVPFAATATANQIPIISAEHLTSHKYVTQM
#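 Compound titration spanned 92 nM–58 uM against the MBNL1-His/biotin-(CUG)12 complex. After 60 min at room temperature with 5 nM streptavidin-XL665 and 0.055 ng/ul terbium anti-His, ratiometric 665/545 nm emission (Ex 340 nm) normalized to controls.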
# Vif-APOBEC3F blk = Vif-A3F binding inhibition | Potency, µM (titrated, usually from 46.1 µM), for the others: at the highest dose activity, negative = active | HeLa A3F-eYFP + Vif (tagged APOBEC3F with the HIV-1 protein that degrades it), YFP fluorescence increase | 390,000 compounds, 0.2% hits; further: potency means the concentration at half of the fitted maximal effect; % of control where 0% means no effect; nearly all actives have a fitted effect of over 65% in size
#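 HeLa cells stably expressing A3F-eYFP plus Vif, plated and incubated overnight at 37 deg C, then exposed to compounds overnight at 37 deg C. Blocked degradation read as raised yellow fluorescence (Ex 488/Em 500-530).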
# uPA generation = blocks generation of uPA at the cell surface; Potency, µM (titrated, usually from 38.3 µM), for the others: at the highest dose activity change, negative = inhibition, hits mostly inhibitors; 330,000 compounds, 0.31% hits; AID 540303; cell surface uPA generation assay, qHTS; active means well fitted inhibition curve with a large enough effect; inconclusive means small, poorly fitted or top-dose-only effect; inactive means no such curve, though single readings can be large or run the other way; tested in mouse RAW 264.7 cells; further: potency means the concentration at half of the fitted maximal effect; on the % scale 0 is the no-effect control and ±100 the full control effect; nearly all actives have a fitted effect of over 55% in size
# Vif-APOBEC3G blk = Vif-A3G binding inhibition; Potency, µM (highest dose often 46.1 µM), inactives show top-dose activity, negative = active, hits mostly inhibitors; HeLa A3G-eYFP + Vif (tagged APOBEC3G with the HIV-1 protein that degrades it), YFP fluorescence, overnight; Q9HC16; 410,000 compounds, 0.076% hits; AID 602310; further: potency means the concentration at half of the fitted maximal effect; on the % scale 0 is the no-effect control and ±100 the full control effect; nearly all actives have a fitted effect of over 60% in size
# Target sequence (Q9HC16 whole entry, looked up): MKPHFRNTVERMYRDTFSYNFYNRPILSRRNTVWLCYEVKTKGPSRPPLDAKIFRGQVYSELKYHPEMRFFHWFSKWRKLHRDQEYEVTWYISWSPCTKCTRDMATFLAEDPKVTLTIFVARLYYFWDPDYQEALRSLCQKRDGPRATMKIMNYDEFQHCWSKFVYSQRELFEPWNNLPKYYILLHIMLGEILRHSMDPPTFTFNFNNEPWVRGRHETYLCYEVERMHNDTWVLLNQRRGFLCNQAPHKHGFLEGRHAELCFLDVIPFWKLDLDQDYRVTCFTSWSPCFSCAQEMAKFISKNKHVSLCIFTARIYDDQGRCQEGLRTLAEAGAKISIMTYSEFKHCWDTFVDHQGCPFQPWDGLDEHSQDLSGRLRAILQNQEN
#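 HeLa cells stably expressing Vif and C-terminally eYFP-tagged A3G, seeded overnight at 37 deg C, then exposed to compound by pintool overnight at 37 deg C. Rise in yellow fluorescence (Ex 488/Em 500-530, Acumen) marks blocked Vif-driven A3G degradation.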
# * = called active by the depositor; u = inconclusive; x = no result given; ! = not active in a repeat; [ ] = dose if it differs, or a comment. Sampled rows, rich in hits. Any-hit rate of the full collection: about 0.54%. Unless noted, the call rests on the fitted dose curve; in most records, active means well fitted curve in the direction sought with a large enough effect; inconclusive means small, poorly fitted or top-dose-only effect, or another doubt; inactive means no such curve, though single readings can be large; an effect the other way counts as inactive or inconclusive.
SMILES,TCR act,Chronic BCR inh,MBNL1 CUG block,Vif-APOBEC3F blk,uPA generation,Vif-APOBEC3G blk
Cc1ccc(-c2nc3sc(C#N)c(N)n3c(=O)c2C#N)cc1,x,5%,u,6.3µM*,-1%,-6%
CCCCCNC(=O)C(C#N)c1nc2ccccc2nc1N1CCCC1 (stereo not given),1%,u,-4%,7.1µM*,5%,-17%
CCn1c2ccccc2c2c3ncc4cccn4c3ccc21,8%,u,36%,25µM*,-6%,u
O=C1c2cccc3c([N+](=O)[O-])ccc(c23)C(=O)N1c1nccs1,3%,u,u,u,x,u
CN(C)c1ccc(/C=N\Nc2ccc([N+](=O)[O-])cc2[N+](=O)[O-])cc1Br,x,x,x,x,x,2%
COC(=O)CNC(c1ccccc1)c1cc(Br)ccc1NC(=O)CCN1CCOCC1 (stereo not given),-10%[46.1 µM],u,-9%,1%,u,-22%
CC(=O)Nc1ccc(SC[C@H](Cc2ccccc2)N2CC[C@@H](N)CCC2=O)cc1,x,x,x,x,x,-1%
Oc1ccc(/C=N\Nc2nncc(-c3ccccc3)n2)cc1,27%,u,u,-14%,-11%,11µM*
Cc1ccc(C)c(C(C)NC(=S)NCc2ccc(F)cc2)c1 (stereo not given),-3%,u,-8%,11µM*,-6%,-1%
CC(=O)N1CCN(c2ccc(NCc3ccco3)cc2)CC1,1%,1%,x,6%,4.5µM*,2%
COc1cc2c(cc1OC)C(C)N(C(=O)c1cc(C)on1)CC2 (stereo not given),-4%,u,3%,-1%,-10%,u
c1ccc2nccnc2c1,x,x,x,x,x,-24%
CC1CCN(S(=O)(=O)c2cc([N+](=O)[O-])ccc2Cl)CC1,5%,0%,u,-16%,7.9µM*,-4%
CC1NC(=O)NC1CCCCCC(=O)Nc1ccc(F)cc1 (stereo not given),2%,-19%,0.1µM*,5%,2%,-8%
CN(C(=O)COc1ccccc1C(=O)Nc1ccccc1)c1ccccc1,x,x,x,x,x,-3%
CS(=O)(=O)c1ccc(/C=C2\C=Cc3ccccc32)cc1,x,x,x,x,x,-1%
CN(C)c1c(Br)cc(C=O)cc1Br,x,x,x,x,x,0%
Cc1ccc(C(=O)Nc2ccc(N3CCN(C)CC3)cc2)cc1,1%,2%,-1%,8%,2%,-5%
Cc1ccc(S(=O)(=O)Nc2ccccc2C(=O)Nc2nc(-c3ccc(F)cc3)cs2)cc1,4%[46.1 µM],6%,-4%,6%,13µM*,-7%
C=CCN=c1scc(-c2ccccc2)n1/N=C/c1ccccn1,6%,-15%,19%,-13%,0.4µM*!,-20%
CC(=O)C[C@H]1c2cc(F)cc(F)c2S(=O)(=O)N1C1CCN(Cc2ccccc2)CC1,x,x,x,x,x,-1%
C/C(=N/N=C(\C)c1ccccc1O)c1ccccc1O,0%,7%,5%,18µM*,7%,-2%
CCOc1ccc(C(=O)Nc2cc(-c3nc4ccccc4[nH]3)ccc2Cl)cc1[N+](=O)[O-],-1%[46.1 µM],u,x,-2%,-10%,13µM*
COCCNC(=O)/C(C#N)=C/c1ccc(N2CCOCC2)o1,8%,-3%,u,-10%,5%,-12%
O=c1[nH]c(Nc2ccccc2Cl)cc2ccccc12,2%,x,x,-1%,1%,-7%
SMILES,TCR act,Chronic BCR inh,MBNL1 CUG block,Vif-APOBEC3F blk,uPA generation,Vif-APOBEC3G blk
C=CS(=O)(=O)N(Cc1ccc(Cl)c(Cl)c1)C[C@@H](O)CO,-5%[46.1 µM],u,x,-9%,3.5µM*,-25%
COc1ccc(/C=C2\Oc3ccccc3C2=O)cc1,-2%,u,x,0%,7.1µM*,-7%
Cn1c(/C=C/c2ccc(Cl)cc2)c([N+](=O)[O-])c(=O)n(C)c1=O,1%,u,10%,-1%,5.6µM*,-16%
CN(C)C=Nc1c(Br)cc(Br)c2nonc12,-8%,-1%,6%,11µM*,2%,u
OC(C[n+]1c(Cl)ccc2ccccc21)c1ccccc1 (stereo not given),x,x,x,x,x,2%
N#Cc1cccc(NC(=O)CSc2ccccc2)c1,2%,u,-1%,-11%,-1%,1%
O=C1CC(c2ccco2)Cc2[nH]c(=O)c(C(=O)Nc3ccccc3)cc21 (stereo not given),x,x,x,x,x,3%
Cc1ccc(S(=O)c2ccc([N+](=O)[O-])c3nonc23)cc1 (stereo not given),x,x,x,22µM*,x,u
Cn1c2ccccc2c(=O)c2cc(C#CC3=CCCCC3)ccc21,8%,11%,x,-8%,6.3µM*,3%
CCOC(=O)c1[nH]c2c(c1C)C(=O)CC(c1ccc(F)cc1)C2 (stereo not given),-1%,u,2%,-11%,1.3µM*,u
COc1ccccc1NS(=O)(=O)c1cc([N+](=O)[O-])ccc1N/N=C/c1c[nH]c2ccccc12,-3%,29%,41%,11µM*,-1%,11µM*
O=C(CN1c2cccc3cccc(c23)S1(=O)=O)Nc1ccc(S(=O)(=O)N2CCOCC2)cc1,-2%[46.1 µM],u,3%,22µM*,2%,-5%
CCOC(=O)c1ccc(N=Nc2c(C)c(C#N)c(O)[nH]c2=O)cc1,-1%,12%,20%,10µM*,3%,-11%
CCOc1cc(/C=C2\CCC/C(=C\c3cc(Cl)c(O)c(OCC)c3)C2=O)cc(Cl)c1O,-2%,u,3%,u,-7%,3.2µM*
C(=Nc1cnc2ccccc2c1)c1ccnc2ccccc12,x,x,x,x,x,-2%
C=C1C=C(C)n2ncc(C(=O)Nc3ccccc3C(=O)OC)c2N1,x,x,x,x,x,-3%
COCCNC(=S)N/N=C(\C)c1ccc(OC)cc1,1%[46.1 µM],u,-16%,0%,1%,0%
Cc1cc(Cn2cnc3c(cnn3C(C)(C)C)c2=O)ccc1F,x,x,x,x,x,2%
O=[N+]([O-])c1ccc2c(c1)/C(=C/c1ccc(C=S)cc1)C=C2,x,x,x,x,x,-6%
Nc1nc(=S)c2[nH]cnc2[nH]1,2%,u,x,-1%,0.16µM*,-34%
CC(=O)c1cccc(NC(=S)N2c3ccccc3CC2C)c1 (stereo not given),-1%,3%,0%,5%,-6%,8.9µM*
Cc1nn(-c2ccccc2)c2c1C(c1ccncc1)C(C#N)=C(N)O2 (stereo not given),1%,u,23%,-14%,2%,0%
C[n+]1cccc(Br)c1,x,x,x,x,x,2%
